Potency and affinity values are given separately.
Key:
[1] = system: Klebsiella pneumoniae; details: Concentration 32 ug.mL-1;; ASSAY_TEST Inhibition of Bacterial Growth; detection method Absorption (OD600); MEDIA CAMHB; plate type 384well; NBS; CORNING #3640; time 18 hr
[2] = system: Candida albicans; details: Concentration 32 ug.mL-1; ASSAY_TEST Inhibition of Fungal Growth; detection method Absorption (OD530)
[3] = system: Cryptococcus neoformans; details: Concentration 32 ug.mL-1; ASSAY_TEST Inhibition of Fungal Growth; detection method Resazurin; Absorption (OD600-OD570); plate type 384well; NBS; CORNING #3640

| SMILES | Inhibition [1] [%] | Inhibition [2] [%] | Inhibition [3] [%] |
| --- | --- | --- | --- |
| COc1cccc(CSc2nnc3c(=O)n(-c4ccccc4OC)ccn23)c1 | 6.64 | 1.36 | -5.34 |
| CCc1cccc(NC(=O)Cn2nc3ccc(SC4CCCCC4)nn3c2=O)c1 | 16.99 | 2.91 | -22.11 |
| Cc1cccc(Oc2nccn3c(=O)n(CC(=O)N4CCN(c5ccccc5F)CC4)nc23)c1C | -1.33 | 1.02 | -17.84 |
| Cc1nnc2c(=O)n(CC(=O)Nc3ccc(F)cc3)c3ccccc3n12 | 10.46 | 0.41 | -6.03 |
| Cc1ccc(CN(c2ccc(F)cc2)S(=O)(=O)c2ccc3nnc(C)n3c2)cc1 | -1.29 | 5.66 | -6.24 |
| CCOC(=O)c1ccccc1NC(=O)Cn1nc2c(Oc3cccc(OC)c3)nccn2c1=O | 5.46 | 0.95 | -5.16 |
| Cc1cc(C)cc(NC(=O)Cn2nc3c(Sc4cccc(C)c4)nc4ccccc4n3c2=O)c1 | 5.29 | 1.16 | -15.02 |
| Cc1cccc(Sc2nccn3c(=O)n(CC(=O)Nc4ccc(Br)cc4C)nc23)c1 | 8.64 | 6.35 | -17.23 |
| COc1ccc(NC(=O)c2ccc3nn(CC(=O)Nc4ccc(S(C)(=O)=O)cc4)c(=O)n3c2)cc1 | 1.84 | 15.13 | -4.16 |
| CC(C)c1nnc2c(SCC(=O)Nc3ccc(Cl)cc3C(F)(F)F)nc3ccccc3n12 | 1.04 | 3.28 | -8.02 |
| CCc1nnc2c(S(=O)(=O)N(Cc3ccccc3Cl)c3ccccc3)cccn12 | 6.34 | 3.28 | -4.36 |
| CCCNC(=O)Cn1nc2n(Cc3ccco3)c(=O)c3sccc3n2c1=O | 8.71 | 5.01 | -16.3 |
| Cc1cc2nn(CC(=O)Nc3ccc(F)c(F)c3)c(=O)n2c(Nc2ccc(F)c(C)c2)n1 | 10.55 | 1.57 | -7.1 |
| CC(C)CCn1c(=O)c2ccc(C(=O)NC3CCCCC3)cc2n2c(=S)[nH]nc12 | 1.69 | 2.77 | -13.59 |
| Cc1cc(NC(=O)CSc2nc3ccccc3n3cnnc23)ccc1Br | 14.4 | 4.71 | -40.95 |
| CCCCN(CC)C(=O)CSc1nnc2c(=O)n(Cc3ccccc3F)ccn12 | 7.9 | 2.5 | -19.25 |
| Cc1cccc(NC(=O)Cn2nc3ccc(-c4ccc(Cl)cc4)nn3c2=O)c1C | 8.72 | 0.72 | -12.84 |
| Cc1nnc2c(S(=O)(=O)N(Cc3cccc(F)c3)c3cccc(F)c3)cccn12 | 14.45 | 2.41 | -6.64 |
| COc1ccccc1N1CCN(C(=O)CSc2nnc3c(=O)n(-c4ccc(F)cc4)ccn23)CC1 | 11.85 | 1.66 | -8.01 |
| CCCNC(=O)Cn1nc2cc(C)nc(Nc3cc(C)cc(C)c3)n2c1=O | 18.12 | 5.03 | -9.02 |

| SMILES | Inhibition [1] [%] | Inhibition [2] [%] | Inhibition [3] [%] |
| --- | --- | --- | --- |
| Cc1ccc(-c2ccc3nn(Cc4nc(-c5ccc(Cl)cc5)no4)c(=O)n3n2)cc1 | 0.33 | 7.26 | -7.02 |
| COc1ccc(-c2cc3c4nn(CC(=O)Nc5ccccc5OC)c(=O)n4ccn3n2)cc1 | 7.14 | 0.94 | -14.32 |
| CCOC(=O)c1ccc(NC(=O)Cn2nc3ccc(Sc4ccccc4)nn3c2=O)cc1 | 5.75 | 4.06 | -9.53 |
| COC(=O)c1cccc(NC(=O)Cn2nc3ccc(-c4ccccc4)nn3c2=O)c1 | -4.82 | 4.96 | -15.91 |
| CCCCOc1ccc(-c2cc3c4nnc(SCC(=O)Nc5cccc(C(C)=O)c5)n4ccn3n2)cc1 | 9.96 | 5.2 | -6.36 |
| COc1ccc(-c2cc3c4nnc(CCC(=O)NCc5ccc6c(c5)OCO6)n4ccn3n2)cc1 | 9.82 | 3.53 | -3.36 |
| COc1cccc(CNC(=O)CCc2nnc3ccc(-c4ccc(C)cc4)nn23)c1 | 5.64 | 2.05 | -1.51 |
| COc1ccc(-c2cc3c4nnc(SCC(=O)NCc5ccccc5)n4ccn3n2)cc1 | -10.83 | 19.83 | -19.87 |
| Cc1cc(Br)ccc1NC(=O)Cn1nc2c(SC3CCCCC3)nccn2c1=O | 10.86 | 1.51 | -21.25 |
| COc1ccc(NC(=O)Cn2nc3ccc(Sc4ccccc4)nn3c2=O)cc1 | 3.54 | 3.37 | -9.77 |
| COc1cccc(-n2ccn3c(SCc4ccccc4C)nnc3c2=O)c1 | 8.9 | 2.6 | -11.74 |
| O=S(=O)(c1ccc2nncn2c1)N(Cc1cc(F)cc(F)c1)c1ccc2c(c1)OCO2 | 11.56 | 2.54 | -7.84 |
| COc1ccc(-c2cc3c4nnc(CCC(=O)NCc5ccccc5Cl)n4ccn3n2)cc1 | 3.58 | 1.3 | -11.66 |
| O=C(Cn1nc2c(Sc3cccc(F)c3)nccn2c1=O)Nc1ccc(Br)cc1 | 4.85 | 1.59 | -3.57 |
| COc1ccccc1N1CCN(C(=O)Cn2nc3c(Sc4cccc(C)c4)nccn3c2=O)CC1 | -0.72 | 2.52 | -34.84 |
| CCOC(=O)c1cccc(NC(=O)CSc2nc3ccccc3n3c(C(C)C)nnc23)c1 | 16.4 | 0.96 | -15.16 |
| CN(C(=O)Cn1nc2nc(Nc3ccc(F)cc3)ccn2c1=O)c1ccccc1 | 8.25 | 3.9 | -4.67 |
| COc1cccc(Oc2nccn3c(=O)n(CC(=O)Nc4ccc5c(c4)OCCO5)nc23)c1 | 1.41 | 7.65 | -9.22 |
| COc1ccc(C(C)NC(=O)CCc2nnc3ccc(-c4ccc(C)c(C)c4)nn23)cc1OC (stereo not given) | 11.56 | 3.04 | -6.29 |
| Cc1nnc2c(=O)n(CC(=O)Nc3cccc(Cl)c3)c3ccccc3n12 | 15.43 | -0.29 | -13.95 |

| SMILES | Inhibition [1] [%] | Inhibition [2] [%] | Inhibition [3] [%] |
| --- | --- | --- | --- |
| COc1ccc(CNC(=O)CCc2nnc3c4cc(-c5ccc(Cl)cc5)nn4ccn23)cc1OC | 10.48 | 1.41 | -19.71 |
| CSc1cccc(NC(=O)Cn2nc3c(Oc4ccccc4C)nccn3c2=O)c1 | 7.38 | -0.96 | -9.56 |
| Cc1ccc(-c2ccc3nn(CC(=O)Nc4ccc(Cl)cc4)c(=O)n3n2)cc1C | 17.23 | 0.13 | -13.82 |
| O=c1c2sccc2n2c(=O)n(Cc3cccc(Br)c3)nc2n1Cc1cccs1 | -22.43 | 62.43 | -21.53 |
| CSc1ccc(-c2noc(Cn3nc4ccc(-c5ccccc5)nn4c3=O)n2)cc1 | -3.08 | 17.1 | -6.64 |
| COc1ccc2[nH]cc(C(=O)CSc3nnc4c(=O)n(-c5cccc(Cl)c5C)ccn34)c2c1 | 5.78 | 2.95 | -9.58 |
| Cc1cccc(N(CC(=O)OC(C)(C)C)S(=O)(=O)c2cccn3c(C)nnc23)c1 | 8.25 | 2.37 | -7.45 |
| O=c1n(Cc2ccc3c(c2)OCO3)nc2c(S(=O)(=O)N3CCCC3)cccn12 | 5.42 | 0.37 | -5.87 |
| CC(C)Cn1c(=O)c2sccc2n2c(=O)n(Cc3ccc(Br)cc3)nc12 | 4.98 | -2.24 | -27.05 |
| Cc1ccc(Oc2nccn3c(=O)n(CC(=O)Nc4ccc(F)cc4F)nc23)cc1 | 1.97 | 0.56 | -6.68 |
| Cc1cccc(Sc2nccn3c(=O)n(CC(=O)N4CCN(c5ccc(F)cc5)CC4)nc23)c1 | -8.7 | 3.19 | -30.97 |
| O=S(=O)(c1cccn2c(SCc3c(F)cccc3Cl)nnc12)N1CCCC1 | 5.57 | -0.64 | -6.69 |
| O=C(Cn1nc2c(N3CCOCC3)nccn2c1=O)NCc1ccccc1Cl | 10.56 | 3.88 | -5.18 |
| Cc1ccc(NC(=O)Cn2nc3c(Sc4ccccc4)nccn3c2=O)c(Br)c1 | 0.72 | 22.67 | -9.68 |
| Cc1nnc2ccc(S(=O)(=O)N(Cc3ccccc3Cl)c3cccc(F)c3)cn12 | 7.69 | 4.75 | -10.07 |
| CC(C)c1nnc2c(=O)n(CC(=O)Nc3ccc(Cl)c(Cl)c3)c3ccccc3n12 | 5.02 | 3.27 | -9.31 |
| CCOc1ccc(NC(=O)Cn2nc3ccc(SCc4ccc(Cl)cc4)nn3c2=O)cc1 | 7.43 | 15.3 | -13.71 |
| CCCCc1ccc(NC(=O)Cn2nc3c(N4CCN(c5ccccc5C)CC4)nccn3c2=O)cc1 | -4.55 | 48.6 | -6.75 |
| Cc1ccc(Nc2cc(C)n3c(=O)n(CCOc4ccc(F)cc4)nc3n2)cc1 | 19.26 | 2.38 | -10.19 |
| CCN(CCCNC(=O)CCc1nnc2ccc(-c3ccc(C)c(C)c3)nn12)c1ccccc1 | 13.51 | 13.02 | -7.8 |
